Test results published in PubChem BioAssay.
Inconclusive results are not listed. Calls of active or inactive are those of the source.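 Rule for the calls, unless noted: active = binding below the plate cutoff, the plate median minus 3 SD, with a reading above zero; inconclusive = below the plate cutoff but reading exactly zero; inactive = the rest.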

Assays:
[1] = yeast TOR pathway RPL19A-GFP modulators, primary screen, cell-based, S. cerevisiae, multiplex flow cytometry (AID 1862; in the data active = percent of DMSO control GFP below about 86%;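 note: lower values mimic rapamycin by blocking the RPL19A rise seen in DMSO cells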); settings: S. cerevisiae RPL19A-GFP strain, flow cytometry fluorescence, 3 h; at 10 µM; stronger effect = lower value
[2] = modulators of MEP2-GFP levels in yeast, primary screen, S. cerevisiae, multiplex flow cytometry (AID 1867;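 active = GFP response, as percent of the DMSO control, above the screen-wide mean plus 3 SD, about 139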;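 note: median GFP channel fluorescence of barcode-gated MEP2-GFP cells measured by flow cytometry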); settings: S. cerevisiae MEP2-GFP strain, 3 h, at 10 µM, stronger effect = higher value, 100% means same as DMSO wells
[3] = modulators of CIT2-GFP expression in yeast, primary screen, S. cerevisiae, GFP fusion, multiplex flow cytometry (AID 1870;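 active = percent response above a set limit, the screen-wide mean plus 3 SD, cut at about 130% in these data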;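 note: barcoded CIT2-GFP strain pooled with four other GFP strains with rapamycin as positive control; median GFP fluorescence per well over plate mean of DMSO wells so 100% = DMSO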); settings: 3 h, at 10 µM, stronger effect = higher value
[4] = modulators of LAP4-GFP expression in yeast, primary screen, S. cerevisiae, multiplex flow cytometry (AID 1873;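 active = GFP signal, as percent of the solvent control, above the screen mean plus 3 SD, about 149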); settings: 3 h, at 10 µM, stronger effect = higher value
[5] = modulators of AGP1-GFP expression in yeast TOR pathway, primary screen, cell-based, multiplex flow cytometry, S. cerevisiae (AID 1887;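 active = GFP signal above the screen-wide mean plus 3 SD, that is over about 124.5% of the solvent control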;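 note: AGP1-GFP fusion strain of S. cerevisiae within a five-strain barcoded multiplex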); settings: 3 h, at 10 µM, stronger effect = higher value
[6] = inhibitors of CD8+ T cell-vesicle binding, pilot screen, LFA-1/ICAM-1 modulator project, MLPCN validation set, flow cytometry (AID 2523;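 active = response below a set limit, under 55% cells CD8-positive and vesicle-bound, and CD8 cells' 90th-percentile brightness under 279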;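 for vesicle binding response: mean PE anti-B7-1 fluorescence of CD8+ cells relative to row control; 100% = QL9-loaded vesicles with DMSO vehicle in the same plate row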); settings: 2C mouse CD8+ T cells, at 7 µM, stronger effect = lower value; double positive events: measured here: CD8+/vesicle+ event percentage
[7] = molecular target: Integrin beta-1 (Homo sapiens) + Integrin alpha-4 (Homo sapiens) (UniProt P13612+P05556); assay: inhibition of HUTS-21 binding to VLA-4, pilot screen, VLA-4 allosteric modulator project, U937 cells, HUTS-21 mAb, flow cytometry, validation set (AID 2674;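 active = inhibition above 50%, about 3 SD of the validation set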;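 note: antibody binding induced by the VLA-4 ligand LDV present at three times its Kd; 0% = LDV ligand with antibody and no compound and 100% = antibody without LDV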); settings: HUTS-21 LIBS mAb binding, at 6.7 µM, stronger effect = higher value, binding induced by LDV ligand
Sequence of Integrin beta-1 (Homo sapiens) + Integrin alpha-4 (Homo sapiens) (P05556 whole entry, looked up): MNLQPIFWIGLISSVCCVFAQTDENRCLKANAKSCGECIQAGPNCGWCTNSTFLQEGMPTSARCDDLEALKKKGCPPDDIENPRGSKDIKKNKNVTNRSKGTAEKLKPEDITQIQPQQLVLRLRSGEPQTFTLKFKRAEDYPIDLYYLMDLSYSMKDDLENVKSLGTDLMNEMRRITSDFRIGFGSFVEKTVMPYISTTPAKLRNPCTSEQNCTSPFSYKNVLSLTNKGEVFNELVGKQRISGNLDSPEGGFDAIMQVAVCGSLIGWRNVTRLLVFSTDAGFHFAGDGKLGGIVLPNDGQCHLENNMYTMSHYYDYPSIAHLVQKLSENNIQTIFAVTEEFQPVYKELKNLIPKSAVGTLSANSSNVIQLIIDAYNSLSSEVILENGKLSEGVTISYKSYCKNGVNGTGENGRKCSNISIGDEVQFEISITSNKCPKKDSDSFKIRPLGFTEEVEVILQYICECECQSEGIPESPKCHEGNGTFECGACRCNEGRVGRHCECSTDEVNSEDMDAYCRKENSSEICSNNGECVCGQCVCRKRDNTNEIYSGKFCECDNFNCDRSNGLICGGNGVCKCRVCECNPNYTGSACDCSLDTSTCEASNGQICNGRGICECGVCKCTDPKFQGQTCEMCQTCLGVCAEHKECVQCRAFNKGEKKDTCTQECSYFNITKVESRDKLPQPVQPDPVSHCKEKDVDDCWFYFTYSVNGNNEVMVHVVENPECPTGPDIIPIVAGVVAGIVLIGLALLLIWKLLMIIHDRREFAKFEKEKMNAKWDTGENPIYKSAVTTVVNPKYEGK
Sequence of Integrin beta-1 (Homo sapiens) + Integrin alpha-4 (Homo sapiens) (P13612 whole entry, looked up): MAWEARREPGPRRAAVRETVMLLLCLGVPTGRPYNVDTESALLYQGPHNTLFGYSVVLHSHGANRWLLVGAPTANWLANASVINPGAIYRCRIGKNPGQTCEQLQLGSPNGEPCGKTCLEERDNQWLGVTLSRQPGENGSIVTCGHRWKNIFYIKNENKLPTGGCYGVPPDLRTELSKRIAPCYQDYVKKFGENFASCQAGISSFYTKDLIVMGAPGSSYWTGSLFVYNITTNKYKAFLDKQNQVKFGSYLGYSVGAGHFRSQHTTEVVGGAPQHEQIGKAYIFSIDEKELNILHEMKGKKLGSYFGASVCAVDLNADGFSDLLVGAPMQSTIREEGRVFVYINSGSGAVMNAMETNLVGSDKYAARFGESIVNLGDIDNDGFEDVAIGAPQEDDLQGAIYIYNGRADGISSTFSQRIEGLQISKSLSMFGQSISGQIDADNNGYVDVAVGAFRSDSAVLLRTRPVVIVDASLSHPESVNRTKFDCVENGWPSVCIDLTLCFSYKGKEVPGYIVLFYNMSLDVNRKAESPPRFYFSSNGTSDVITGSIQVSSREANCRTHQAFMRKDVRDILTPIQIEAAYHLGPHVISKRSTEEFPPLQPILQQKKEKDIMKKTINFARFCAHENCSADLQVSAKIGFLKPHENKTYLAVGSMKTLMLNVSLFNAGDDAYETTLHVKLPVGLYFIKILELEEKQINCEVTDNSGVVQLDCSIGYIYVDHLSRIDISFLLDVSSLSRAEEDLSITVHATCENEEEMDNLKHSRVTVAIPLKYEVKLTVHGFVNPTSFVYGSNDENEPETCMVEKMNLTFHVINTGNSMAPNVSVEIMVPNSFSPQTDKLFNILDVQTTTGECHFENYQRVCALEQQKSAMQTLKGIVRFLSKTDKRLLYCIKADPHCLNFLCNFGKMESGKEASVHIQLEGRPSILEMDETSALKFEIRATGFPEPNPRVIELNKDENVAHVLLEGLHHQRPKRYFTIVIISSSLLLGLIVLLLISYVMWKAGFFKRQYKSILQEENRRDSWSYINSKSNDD

[8] = superoxide lowering in aged yeast cells, pilot screen, validation compound set (AID 2706;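 active = superoxide response below 65% of plate, a cut near 3 SD across the whole screen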;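 note: yeast exposed to compound for one week at 30 degrees C before staining; 100% = mean of all compound wells on the same plate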); settings: S. cerevisiae aging, superoxide DHE fluorescence; at 10 µM; stronger effect = lower value
[9] = molecular target: Beta-adrenergic receptor kinase 1 (Homo sapiens) (UniProt P25098); assay: GRK2 binders displacing RNA aptamer, biochemical, validation, human GRK2, bead flow cytometry (AID 488806;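 active = aptamer binding inhibition above 30%, about 3 SD of noise from non-fluorescent compounds; inactive = inhibition at or below 30%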); settings: bead-bound GRK2, FAM-aptamer displacement, at 10 µM, stronger effect = higher value
Sequence of Beta-adrenergic receptor kinase 1 (Homo sapiens) (P25098 whole entry, looked up): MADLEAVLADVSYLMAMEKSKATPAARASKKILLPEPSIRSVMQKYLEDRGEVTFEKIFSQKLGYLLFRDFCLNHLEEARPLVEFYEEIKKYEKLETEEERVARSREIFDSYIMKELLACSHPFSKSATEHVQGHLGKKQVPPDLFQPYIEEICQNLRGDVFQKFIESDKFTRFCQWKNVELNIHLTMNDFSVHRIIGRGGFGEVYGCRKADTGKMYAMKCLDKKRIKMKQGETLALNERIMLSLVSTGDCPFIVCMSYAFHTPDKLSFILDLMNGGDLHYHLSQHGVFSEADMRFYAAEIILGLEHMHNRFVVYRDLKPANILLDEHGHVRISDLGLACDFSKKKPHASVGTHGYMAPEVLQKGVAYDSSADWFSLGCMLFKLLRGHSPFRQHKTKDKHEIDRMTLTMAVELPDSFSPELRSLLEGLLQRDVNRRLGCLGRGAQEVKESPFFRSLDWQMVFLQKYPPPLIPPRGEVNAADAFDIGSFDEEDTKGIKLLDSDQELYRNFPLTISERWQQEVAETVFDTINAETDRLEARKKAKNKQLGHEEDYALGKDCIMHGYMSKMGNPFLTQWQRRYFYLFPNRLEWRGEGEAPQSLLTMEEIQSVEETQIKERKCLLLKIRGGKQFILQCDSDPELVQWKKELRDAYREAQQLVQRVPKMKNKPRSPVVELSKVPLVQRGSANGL

[10] = molecular target: Beta-2 adrenergic receptor (Homo sapiens) (UniProt P07550); assay: beta2AR agonists driving receptor internalization, pilot screen, cell-based, FAP fluorogen, flow cytometry, validation set (AID 504459;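 active = percent response above 42, roughly 3 SD of non-fluorescent test compounds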;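 note: agonist-driven loss of surface beta2AR via internalization measured by FAP dye flow cytometry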); settings: Am2.2-beta2AR cells, FAP surface receptor flow cytometry; at 10 µM; stronger effect = higher value
Sequence of Beta-2 adrenergic receptor (Homo sapiens) (P07550 whole entry, looked up): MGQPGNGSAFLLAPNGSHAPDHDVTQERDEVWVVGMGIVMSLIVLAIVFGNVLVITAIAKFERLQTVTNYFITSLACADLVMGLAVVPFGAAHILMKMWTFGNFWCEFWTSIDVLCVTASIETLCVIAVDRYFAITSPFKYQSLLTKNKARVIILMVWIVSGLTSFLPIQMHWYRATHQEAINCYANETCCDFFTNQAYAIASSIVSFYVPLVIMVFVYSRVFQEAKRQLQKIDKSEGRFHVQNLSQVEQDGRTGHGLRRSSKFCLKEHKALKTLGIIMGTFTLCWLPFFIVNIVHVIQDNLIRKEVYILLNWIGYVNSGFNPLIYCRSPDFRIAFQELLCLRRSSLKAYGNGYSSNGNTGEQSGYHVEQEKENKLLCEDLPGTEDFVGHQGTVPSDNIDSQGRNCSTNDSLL

[11] = molecular target: AP-2 complex subunit beta (Homo sapiens) (UniProt P63010); assay: inhibitors of arrestin peptide binding to AP2, pilot screen, biochemical, validation set, GST-AP2 beads, flow cytometry (AID 504541;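 active = inhibition above 54%, about 3 SD of non-fluorescent compounds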;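 note: AP2 carries R879A mutation and is captured from E. coli lysate; bead-bound FITC arrestin peptide fluorescence measuring arrestin peptide binding to AP2; 0% = DMSO wells and 100% = excess unlabeled arrestin peptide control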); settings: FITC arrestin peptide, at 10 µM, stronger effect = higher value, AP2 beta2 appendage fragment, R879A mutant
Sequence of AP-2 complex subunit beta (Homo sapiens) (P63010 whole entry, looked up, the tested form may be a part, one chain of several): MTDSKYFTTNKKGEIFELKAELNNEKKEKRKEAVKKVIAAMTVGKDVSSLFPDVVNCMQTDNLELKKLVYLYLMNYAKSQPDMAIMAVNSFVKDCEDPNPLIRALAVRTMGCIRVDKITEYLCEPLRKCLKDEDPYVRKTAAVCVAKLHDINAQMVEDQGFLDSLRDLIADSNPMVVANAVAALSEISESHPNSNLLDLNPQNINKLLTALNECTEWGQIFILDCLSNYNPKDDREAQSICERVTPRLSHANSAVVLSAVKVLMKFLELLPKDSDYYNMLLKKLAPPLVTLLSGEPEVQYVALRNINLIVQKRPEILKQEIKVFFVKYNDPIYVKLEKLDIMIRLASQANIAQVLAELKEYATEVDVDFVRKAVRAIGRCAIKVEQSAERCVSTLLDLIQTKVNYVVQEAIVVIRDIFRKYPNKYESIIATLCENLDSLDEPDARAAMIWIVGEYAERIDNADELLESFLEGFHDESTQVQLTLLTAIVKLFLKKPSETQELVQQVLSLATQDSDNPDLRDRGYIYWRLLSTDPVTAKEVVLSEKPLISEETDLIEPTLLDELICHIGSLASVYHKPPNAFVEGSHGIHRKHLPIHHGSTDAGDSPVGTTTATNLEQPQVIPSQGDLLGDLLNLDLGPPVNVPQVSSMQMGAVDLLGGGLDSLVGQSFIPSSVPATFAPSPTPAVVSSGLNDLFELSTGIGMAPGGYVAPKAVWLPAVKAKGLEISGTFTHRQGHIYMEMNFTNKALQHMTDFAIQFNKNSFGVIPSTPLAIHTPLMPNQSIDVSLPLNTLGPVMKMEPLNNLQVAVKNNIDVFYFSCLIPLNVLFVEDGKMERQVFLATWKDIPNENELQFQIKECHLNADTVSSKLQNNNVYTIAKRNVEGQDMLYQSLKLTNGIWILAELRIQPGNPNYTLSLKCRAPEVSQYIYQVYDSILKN

[12] = yeast V-ATPase proton transport modulators, S. cerevisiae, pHLuorin, HTS validation (AID 504600; in the data active = response above about 15%;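 note: plate controls were DMSO for no effect and reference compound for full effect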); settings: S. cerevisiae pHLuorin cytosolic pH, at 10 µM, stronger effect = higher value
[13] = tested on: anti-desmoglein-3 scFv antibody binding to human DSG3; assay: inhibitors of anti-DSG3 scFv binding to DSG3, pilot screen, biochemical, validation compound set, bead-based, flow cytometry (AID 588368); settings: Protein G beads, DSG3-Fc, scFv-GFP binding, at 10 µM, stronger effect = lower value;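 note: signal is the median channel fluorescence of bead-bound GFP antibody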
[14] = inhibitors of fungal efflux pumps CDR1, CDR2, MDR1, pilot screen, validation compound set, multiplex, phenotypic (AID 588506;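 active = efflux inhibition above 0.42, the validation set average plus 4 SD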;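 note: Nile Red retained in cells so higher fluorescence means more efflux inhibition; 0 = negative control wells and 1 = enniatin B 25 µM full block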); settings: S. cerevisiae pump-expressing triplex, Nile Red efflux flow cytometry; at 10 µM; stronger effect = higher value; the pumps come from Candida albicans
[15] = molecular target: ATP-binding cassette sub-family B member 6 (Homo sapiens) (UniProt Q9NP58); assay: ABCB6 transporter inhibitors, pilot screen, K562-ABCB6 cells, flow cytometry, validation set (AID 588550;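 active = inhibition above the screen-wide mean plus 3 SD, about 51%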;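 note: 0% = DMSO wells and 100% = benzethonium chloride 70 µM positive control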); settings: K562-ABCB6 porphyrin accumulation, 1 h, at 10 µM, stronger effect = higher value
Sequence of ATP-binding cassette sub-family B member 6 (Homo sapiens) (Q9NP58 whole entry, looked up): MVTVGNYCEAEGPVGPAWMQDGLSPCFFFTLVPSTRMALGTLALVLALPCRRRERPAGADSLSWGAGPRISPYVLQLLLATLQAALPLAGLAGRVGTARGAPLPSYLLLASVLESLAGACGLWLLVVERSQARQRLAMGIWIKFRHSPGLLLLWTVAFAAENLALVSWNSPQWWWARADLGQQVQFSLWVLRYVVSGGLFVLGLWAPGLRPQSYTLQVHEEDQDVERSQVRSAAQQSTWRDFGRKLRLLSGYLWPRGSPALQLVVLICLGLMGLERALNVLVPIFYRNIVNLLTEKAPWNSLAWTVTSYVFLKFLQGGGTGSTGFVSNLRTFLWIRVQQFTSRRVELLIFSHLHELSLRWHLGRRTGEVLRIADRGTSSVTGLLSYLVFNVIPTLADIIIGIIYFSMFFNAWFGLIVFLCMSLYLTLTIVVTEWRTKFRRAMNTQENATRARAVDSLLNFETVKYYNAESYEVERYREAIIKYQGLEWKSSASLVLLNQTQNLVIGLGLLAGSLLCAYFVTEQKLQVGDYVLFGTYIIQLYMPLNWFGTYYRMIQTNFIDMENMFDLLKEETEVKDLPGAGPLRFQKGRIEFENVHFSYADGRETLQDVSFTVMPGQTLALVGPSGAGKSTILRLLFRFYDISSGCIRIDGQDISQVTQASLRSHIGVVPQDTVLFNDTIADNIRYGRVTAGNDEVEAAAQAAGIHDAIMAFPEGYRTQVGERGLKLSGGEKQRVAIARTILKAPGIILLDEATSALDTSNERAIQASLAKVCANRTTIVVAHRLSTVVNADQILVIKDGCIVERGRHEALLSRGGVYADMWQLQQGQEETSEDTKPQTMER

[16] = promoters of myeloid differentiation in arrested cells, primary screen, cell-based, GFP/MAC1 double positive, flow cytometry, validation set (AID 588685;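 active = differentiation response of at least 50%, scaled between solvent and reference control, from cells with both markers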;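 note: compound exposure lasts four days before antibody staining and flow analysis; 0% = DMSO wells and 100% = 5 µM fulvestrant positive control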); settings: ER-HoxA9 marrow cells, stronger effect = higher value, normalized: vehicle 0, fulvestrant 100

| Compound | percent of DMSO control GFP [1] | GFP response vs DMSO [2] | percent response of DMSO control [3] | GFP response vs DMSO [4] | GFP response, % of DMSO [5] | double positive events [6] [%] | vesicle binding response [6] | inhibition [7] | superoxide response (% of plate) [8] | aptamer binding inhibition [9] | response [10] | inhibition [11] | response [12] | binding (% of control) [13] | efflux inhibition (fraction of control) [14] | inhibition [15] | differentiation response [16] |
| --- | --- | --- | --- | --- | --- | --- | --- | --- | --- | --- | --- | --- | --- | --- | --- | --- | --- |
| CC(=O)NS(=O)(=O)c1ccc(N)cc1 | 98.6% (inactive) | 101% (inactive) | 97% (inactive) | 101% (inactive) | 104% (inactive) | 62.3 | 335% (inactive) | 0.59% (inactive) | 101% (inactive) | 2% (inactive) | -16.2% (inactive) | -0.64% (inactive) | 0.06% (inactive) | 103% (inactive) | 0.04 (inactive) | 5% (inactive) | -3.02% (inactive) |
| Cc1ccc2c(CC(=O)O)coc2c1 | 104% (inactive) | 94.1% (inactive) | 109% (inactive) | 73% (inactive) | 95.4% (inactive) | 61.6 | 132% (inactive) | -0.45% (inactive) | 107% (inactive) | 13% (inactive) | -1.64% (inactive) | 0.71% (inactive) | -0.96% (inactive) | 95.5% (inactive) | 0.02 (inactive) | 13% (inactive) | 0.24% (inactive) |
| Cn1cc(/C=C/C(=O)c2ccccc2)c2ccccc21 | 98% (inactive) | 107% (inactive) | 87.2% (inactive) | 133% (inactive) | 89.7% (inactive) | 58.1 | 230% (inactive) | -1.79% (inactive) | 102% (inactive) | 1% (inactive) | 32.6% (inactive) | 4.67% (inactive) | -2% (inactive) | 101% (inactive) | -0.1 (inactive) | 4% (inactive) | -10.4% (inactive) |
| COc1ccc([C@H]2[C@H](C(=O)OC(C)(C)C)N3N=Cc4ccccc4C3C23C(=O)c2ccccc2C3=O)cc1OC (stereo not given in full) | 99.1% (inactive) | 106% (inactive) | 97.7% (inactive) | 97.4% (inactive) | 89.1% (inactive) | 49.9 | 39.2% (active) | -45.5% (inactive) | 103% (inactive) | -1% (inactive) | 35.3% (inactive) | 61.9% (active) | -3.19% (inactive) | 96.8% (inactive) | -0.06 (inactive) | -27% (inactive) | -13.6% (inactive) |
| COc1ccc(CN2CCCC(C(=O)c3ccc(Cl)cc3)C2)cc1Cn1cccn1 (stereo not given) | 104% (inactive) | 105% (inactive) | 99.7% (inactive) | 95.9% (inactive) | 100% (inactive) | 61.3 | 182% (inactive) | -9.13% (inactive) | 79.4% (inactive) | -4% (inactive) | 30.8% (inactive) | -0.55% (inactive) | 1.1% (inactive) | 98.5% (inactive) | 0.05 (inactive) | 12% (inactive) | -3.11% (inactive) |
| O=C(CCSc1ccccc1)N1CCCC1 | 109% (inactive) | 109% (inactive) | 104% (inactive) | 104% (inactive) | 112% (inactive) | 67.6 | 193% (inactive) | 3.98% (inactive) | 109% (inactive) | 5% (inactive) | -4.18% (inactive) | 33.8% (inactive) | -0.71% (inactive) | 91.3% (inactive) | -0.15 (inactive) | 5% (inactive) | -0.36% (inactive) |
| O=C(O)CCCCCNC(=O)Nc1ccc2c(c1)OCCO2 | 101% (inactive) | 115% (inactive) | 112% (inactive) | 77% (inactive) | 91.2% (inactive) | 49.7 | 207% (inactive) | -12% (inactive) | 105% (inactive) | -3% (inactive) | -9.55% (inactive) | -7.04% (inactive) | -4.4% (inactive) | 108% (inactive) | 0.12 (inactive) | 7% (inactive) | -3.28% (inactive) |
| OC(C#CCN1CCCC1)(c1ccccc1)c1cccnc1 (stereo not given) | 98.9% (inactive) | 101% (inactive) | 98.3% (inactive) | 103% (inactive) | 107% (inactive) | 60.3 | 166% (inactive) | 11.7% (inactive) | 83.2% (inactive) | 6% (inactive) | -14.6% (inactive) | -2.57% (inactive) | 1.86% (inactive) | 108% (inactive) | -0.09 (inactive) | -14% (inactive) | 14.7% (inactive) |
| COc1ccc2c(c1)c(=O)oc1cc3occ(C(C)(C)C)c3cc12 | 103% (inactive) | 105% (inactive) | 103% (inactive) | 109% (inactive) | 108% (inactive) | 60 | 138% (inactive) | 9.95% (inactive) | 92.5% (inactive) | 0% (inactive) | -15.7% (inactive) | 42.4% (inactive) | 29.4% (active) | 93.8% (inactive) | 0.21 (inactive) | 0% (inactive) | -14.8% (inactive) |
| CCC(C)n1ncn(-c2ccc(N3CCN(c4ccc(OCC5COC(Cn6cncn6)(c6ccc(Cl)cc6Cl)O5)cc4)CC3)cc2)c1=O (stereo not given) | 115% (inactive) | 110% (inactive) | 97.1% (inactive) | 133% (inactive) | 102% (inactive) | 58.2 | 22.8% (inactive) | 3.98% (inactive) | 53.9% (active) | 4% (inactive) | 8.75% (inactive) | -13.8% (inactive) | 1.4% (inactive) | 99.3% (inactive) | 0.55 (active) | 7% (inactive) | 6.49% (inactive) |
